Test results reported in the supplement of paper PMC4466140.

target: ScBbc1; assay: SPOT peptide array binding signal intensity (averaged, normalized) (arbitrary units (background-subtracted, floor 0; scale differs between SH3 domains)); higher = stronger binding of the SH3 domain to the peptide
In short: (§1)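 Binding signal refers to normalized, background-subtracted spot intensity averaged over replicates, expressed in arbitrary units that differ between domains. GST-fused SH3 domains from four yeast species were incubated at 10 μg/ml overnight at 4°C on cellulose membranes of synthetic 15-mer peptides with cysteines replaced by serines. Bound protein was detected with anti-GST antibody, an HRP anti-mouse secondary and luminol, and quantified with Genespotter.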

| Binder | SPOT peptide array binding signal intensity |
| --- | --- |
| IKKRNKIRLPSGSPE | 12.8 |

target: ScBem1-D1; assay: as above
In short: as §1

| Binder | SPOT peptide array binding signal intensity |
| --- | --- |
| IKKRNKIRLPSGSPE | 62 |

target: ScBzz1-D1; assay: as above
In short: as §1

| Binder | SPOT peptide array binding signal intensity |
| --- | --- |
| IKKRNKIRLPSGSPE | 20 |

target: ScBzz1-D2; assay: as above
In short: as §1

| Binder | SPOT peptide array binding signal intensity |
| --- | --- |
| IKKRNKIRLPSGSPE | 15 |

target: ScCyk3; assay: as above
In short: as §1

| Binder | SPOT peptide array binding signal intensity |
| --- | --- |
| IKKRNKIRLPSGSPE | 181 |

target: ScFus1; assay: as above
In short: as §1

| Binder | SPOT peptide array binding signal intensity |
| --- | --- |
| IKKRNKIRLPSGSPE | 242 |

target: ScHof1; assay: as above
In short: as §1

| Binder | SPOT peptide array binding signal intensity |
| --- | --- |
| IKKRNKIRLPSGSPE | 1.5 |

target: ScHse1; assay: as above
In short: as §1

| Binder | SPOT peptide array binding signal intensity |
| --- | --- |
| IKKRNKIRLPSGSPE | 1420 |

target: ScLsb1; assay: as above
In short: as §1

| Binder | SPOT peptide array binding signal intensity |
| --- | --- |
| IKKRNKIRLPSGSPE | 6.25 |

target: ScLsb2; assay: as above
In short: as §1

| Binder | SPOT peptide array binding signal intensity |
| --- | --- |
| IKKRNKIRLPSGSPE | 11 |

target: ScLsb3; assay: as above
In short: as §1

| Binder | SPOT peptide array binding signal intensity |
| --- | --- |
| IKKRNKIRLPSGSPE | 162 |

target: ScLsb4; assay: as above
In short: as §1

| Binder | SPOT peptide array binding signal intensity |
| --- | --- |
| IKKRNKIRLPSGSPE | 13 |

target: ScMyo3; assay: as above
In short: as §1

| Binder | SPOT peptide array binding signal intensity |
| --- | --- |
| IKKRNKIRLPSGSPE | 4 |

target: ScMyo5; assay: as above
In short: as §1

| Binder | SPOT peptide array binding signal intensity |
| --- | --- |
| IKKRNKIRLPSGSPE | 6 |

target: ScNbp2; assay: as above
In short: as §1

| Binder | SPOT peptide array binding signal intensity |
| --- | --- |
| IKKRNKIRLPSGSPE | 256 |

target: ScPex13; assay: as above
In short: as §1

| Binder | SPOT peptide array binding signal intensity |
| --- | --- |
| IKKRNKIRLPSGSPE | 7.5 |

target: ScRvs167; assay: as above
In short: as §1

| Binder | SPOT peptide array binding signal intensity |
| --- | --- |
| IKKRNKIRLPSGSPE | 33 |

target: ScSho1; assay: as above
In short: as §1

| Binder | SPOT peptide array binding signal intensity |
| --- | --- |
| IKKRNKIRLPSGSPE | 681 |

target: ScSla1-D1-D2; assay: as above
In short: as §1

| Binder | SPOT peptide array binding signal intensity |
| --- | --- |
| IKKRNKIRLPSGSPE | 362 |

target: ScSla1-D3; assay: as above
In short: as §1

| Binder | SPOT peptide array binding signal intensity |
| --- | --- |
| IKKRNKIRLPSGSPE | 30 |

target: SpAbp1-D1; assay: as above
In short: as §1

| Binder | SPOT peptide array binding signal intensity |
| --- | --- |
| IKKRNKIRLPSGSPE | 512 |

target: SpBbc1; assay: as above
In short: as §1

| Binder | SPOT peptide array binding signal intensity |
| --- | --- |
| IKKRNKIRLPSGSPE | 2 |

target: SpBzz1-D1; assay: as above
In short: as §1

| Binder | SPOT peptide array binding signal intensity |
| --- | --- |
| IKKRNKIRLPSGSPE | 122 |

target: SpBzz1-D2; assay: as above
In short: as §1

| Binder | SPOT peptide array binding signal intensity |
| --- | --- |
| IKKRNKIRLPSGSPE | 2 |

target: SpCyk3; assay: as above
In short: as §1

| Binder | SPOT peptide array binding signal intensity |
| --- | --- |
| IKKRNKIRLPSGSPE | 6.5 |

target: SpHof1; assay: as above
In short: as §1

| Binder | SPOT peptide array binding signal intensity |
| --- | --- |
| IKKRNKIRLPSGSPE | 253 |

target: SpHof1-2; assay: as above
In short: as §1

| Binder | SPOT peptide array binding signal intensity |
| --- | --- |
| IKKRNKIRLPSGSPE | 4.5 |

target: SpHof1-3; assay: as above
In short: as §1

| Binder | SPOT peptide array binding signal intensity |
| --- | --- |
| IKKRNKIRLPSGSPE | 664 |

target: SpHse1; assay: as above
In short: as §1

| Binder | SPOT peptide array binding signal intensity |
| --- | --- |
| IKKRNKIRLPSGSPE | 457 |

target: SpLsb1; assay: as above
In short: as §1

| Binder | SPOT peptide array binding signal intensity |
| --- | --- |
| IKKRNKIRLPSGSPE | 6.5 |

target: SpLsb4; assay: as above
In short: as §1

| Binder | SPOT peptide array binding signal intensity |
| --- | --- |
| IKKRNKIRLPSGSPE | 104 |

target: SpMyo1; assay: as above
In short: as §1

| Binder | SPOT peptide array binding signal intensity |
| --- | --- |
| IKKRNKIRLPSGSPE | 4 |

target: SpNbp2; assay: as above
In short: as §1

| Binder | SPOT peptide array binding signal intensity |
| --- | --- |
| IKKRNKIRLPSGSPE | 836 |

target: SpPex13; assay: as above
In short: as §1

| Binder | SPOT peptide array binding signal intensity |
| --- | --- |
| IKKRNKIRLPSGSPE | 6 |

target: SpRvs167; assay: as above
In short: as §1

| Binder | SPOT peptide array binding signal intensity |
| --- | --- |
| IKKRNKIRLPSGSPE | 8.5 |

target: SpSla1-D1-D2; assay: as above
In short: as §1

| Binder | SPOT peptide array binding signal intensity |
| --- | --- |
| IKKRNKIRLPSGSPE | 1.5 |

target: SpSla1-D3; assay: as above
In short: as §1

| Binder | SPOT peptide array binding signal intensity |
| --- | --- |
| IKKRNKIRLPSGSPE | 2 |
